Bioassay records as filed in PubChem BioAssay.
The list is not random: actives were taken first. Their share in the collection is about 3.8%.
tim23-1 inh = growth inhibitors of tim23-1 mutant yeast | S. cerevisiae tim23-1 growth, BacTiter-Glo luminescence, 24 h | inhibition, % at 20 µM | actives 1.3% (n = 330,000) | AID 463212;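 active = growth inhibition of the mutant yeast at or above 50%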;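 note: temperature-sensitive mutant grown at 25 °C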
tim10-1 inh = tim10-1 yeast growth inhibition | S. cerevisiae tim10-1 ts strain growth, BacTiter-Glo, 24 h | inhibition, % at 20 µM | actives 2.2% (n = 330,000) | AID 463190;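 active = inhibition of at least 40%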;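 note: mutant grown at 25 °C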
PfHsp90 set2 = inhibits growth of yeast expressing Plasmodium falciparum Hsp90; S. cerevisiae expressing PfHsp90, BacTiter-Glo ATP, 48 h; yeast lacking PDR1 and PDR3 efflux regulators; inhibition, % at 9.4 µM; actives 0.32% (n = 310,000);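 active = every replicate shows inhibition above about 80%, whatever the replicate mean, limit read from the data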
B2AR ag = agonists of human beta-2 adrenergic receptor inducing internalization | P07550 | Am2.2-beta2AR cells, FAP receptor internalization, flow cytometry | response, % (concentration not given with the values) | actives 0.43% (n = 340,000);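 active = response above a set limit, near 3 SD of response in nonfluorescent compounds, cut at about 42% in these data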
Target sequence (P07550 whole entry, looked up): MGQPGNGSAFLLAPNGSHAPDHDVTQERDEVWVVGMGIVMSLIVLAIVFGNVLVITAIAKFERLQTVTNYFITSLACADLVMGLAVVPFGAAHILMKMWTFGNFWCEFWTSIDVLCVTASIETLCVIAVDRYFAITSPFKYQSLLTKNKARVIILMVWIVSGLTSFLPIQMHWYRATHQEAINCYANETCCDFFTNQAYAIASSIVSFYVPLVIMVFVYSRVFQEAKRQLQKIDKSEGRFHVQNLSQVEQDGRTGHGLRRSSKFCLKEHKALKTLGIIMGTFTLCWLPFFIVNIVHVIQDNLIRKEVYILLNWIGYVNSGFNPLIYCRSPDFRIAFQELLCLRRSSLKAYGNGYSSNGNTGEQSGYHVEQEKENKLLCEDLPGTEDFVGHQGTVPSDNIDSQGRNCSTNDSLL
TIM10 inh = growth inhibitors of TIM10 yeast strain | inhibition, % at 10 µM | S. cerevisiae TIM10 strain growth, BacTiter-Glo luminescence, 24 h | AID 463195 | actives 1.4% (n = 330,000);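 active = inhibition of 40% or more at the single tested concentration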;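 note: wild-type TIM10 isogenic control strain grown at permissive 25 °C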
TIM10 conf = confirmation of TIM10 yeast growth inhibitors. S. cerevisiae tim10 strain growth, BacTiter-Glo luminescence, 24 h. actives 63% (n = 4,600). AID 463215. shares compounds with TIM10 inh. inhibition, % at 10 µM;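 active = inhibition of yeast growth at or above a set limit in either of two replicates at 10 µM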; note: this counterscreen used the strain with wild-type TIM10
Each line names hits and unclear results; the compound was inactive in the other large screens (follow-up assays come after a bar, where shown).

CC(C)(C)c1cc(NC(=O)Nc2ccc(Cl)cc2Cl)no1	TIM10 inh 42 | TIM10 conf 43
CC(C)c1ccc(C(O)Cc2nc3ccccc3n2C)cc1 (centres undefined)	TIM10 inh 42.6 | TIM10 conf inactive
CCN1CCN(C(=O)C(Cc2ccccc2)NC(=O)c2ccc(Cl)c(S(=O)(=O)N(C)C)c2)CC1 (centres undefined)	none
Cc1ccc(-c2csc3ncnc(SCC(=O)Nc4nnc(C)s4)c23)cc1	none (no result: PfHsp90 set2)
CCC(=O)N/C(=N/c1nc(C)cc(C)n1)Nc1cccc(OC)c1	none
Cc1cc(OCC(=O)N2CCC(C(N)=O)CC2)c2c(C)cc(=O)oc2c1	none
FC(F)(F)c1ccc(NC(=S)NCc2ccccc2)cc1	TIM10 inh 45.4 | TIM10 conf 46.6
O=C(NC(=S)Nc1ccccc1N1CCCCC1)c1ccc(F)cc1Cl	none
Cc1ccc(N/N=C(\C#N)C(N)=S)cc1C	TIM10 inh 42.2 | TIM10 conf inactive
CCn1c(O)c(/C=C2\C=Nc3ccccc32)sc1=O	TIM10 inh 44.3 | TIM10 conf inactive
CCc1ccc(Cn2ncc3c(C(=O)O)cc(C)nc32)cc1	none (no result: tim23-1 inh, tim10-1 inh, TIM10 inh)
Cc1ccc(C(=O)O/N=C(\N)c2ccccn2)cc1	none
Cc1cc(-c2ccccc2)nc(N/N=C/c2cccnc2)n1	none
Cc1ccc(-c2c(C#N)c(N)nc3c2CCCC3)o1	none
COc1ccc(N(CC(=O)N/N=C/c2cc(OC)ccc2OC)S(=O)(=O)c2ccccc2)cc1	TIM10 inh 54.7 | TIM10 conf inactive
CCN(C(=O)COC(=O)c1ccc(-n2c(C)ccc2C)cc1)c1c(N)n(Cc2ccccc2)c(=O)[nH]c1=O	none (no result: tim23-1 inh, tim10-1 inh, TIM10 inh)
Cc1ccc(NC(=O)C/C(N)=N/OC(=O)Nc2cccc(C)c2)cc1	TIM10 inh 42 | TIM10 conf inactive
O=C1Cc2cc(O)ccc2O1	none (no result: tim23-1 inh, tim10-1 inh, PfHsp90 set2, TIM10 inh)
Cc1cccc(OCc2nnc(SCC(=O)N3c4ccccc4CCc4ccccc43)o2)c1	none
CCc1c(-c2ccccc2)nc2sc3c(c2c1N)CCCC3	TIM10 inh 45.4 | TIM10 conf 48.7
C/C(=N\NC(=S)Nc1ccccc1C)c1cc2ccccc2o1	TIM10 inh 41.9 | TIM10 conf inactive
Cc1cc2[nH]c3c(c[n+](C)c4ccccc34)c2cc1C	TIM10 inh 66 | TIM10 conf 59
C=CCN1[C@@H](Cc2ccccc2)COCCS1(=O)=O	none (no result: tim23-1 inh, tim10-1 inh, TIM10 inh)
Clc1c2c(nc3ccccc13)CCC2	none
O=C1NCCCc2c1oc1ccc(O)cc21	none
CC(C)(C)c1ccc(OCCNC(=S)Nc2ccccc2)cc1	TIM10 inh 54.0 | TIM10 conf 39.1
C[C@]12c3[nH]c4ccccc4c3CCN1C(=O)C(CC(=O)NCCCn1ccnc1)C[C@@H]2C(=O)N1CCOCC1 (some centres undefined)	none
COc1ccccc1NC(=S)N(Cc1ccc(C)cc1)Cc1cccnc1	TIM10 inh 47 | TIM10 conf inactive
S=C(Cc1ccccc1)Nc1ccccc1	none (no result: tim23-1 inh, tim10-1 inh, PfHsp90 set2, TIM10 inh)
CN1CCOCCOc2ccccc2OCCOCC1	TIM10 inh 57.7 | TIM10 conf inactive
Cc1ccc(NC(=S)NNC(=S)Nc2cccc(C(F)(F)F)c2)cc1	TIM10 inh 53.0 | TIM10 conf 48.4
CCN(C[C@H]1N[C@@](C)(C(=O)OC)[C@H]2C(=O)N(Cc3ccccc3)C(=O)[C@@H]12)S(=O)(=O)c1ccc(F)cc1	none
Cc1c(Cl)cccc1NC(=S)NCCC(c1ccccc1)c1ccccc1	TIM10 inh 49.7 | TIM10 conf inactive
Cc1ccc(NC(=O)NCc2nc3ccccc3n2C)cc1	none
NC(=O)COC(=O)c1ccc2noc(-c3ccccc3)c2c1	none
COc1ccccc1-c1coc2cc(O)cc(O)c2c1=O	TIM10 inh 42 | TIM10 conf inactive
COc1cc(CN2CCCC(CO)(Cc3ccccc3C)C2)cc2c1OCO2 (centres undefined)	none
CCN(C[C@H]1N[C@@](C)(C(=O)OC)[C@H]2C(=O)N(Cc3ccccc3)C(=O)[C@@H]12)S(=O)(=O)c1ccc(C(C)(C)C)cc1	TIM10 inh 90.0 | TIM10 conf inactive
CCN(CC)c1ccc(S(=O)(=O)N2CCOCC2)cc1NC(=O)CNCc1cccc(Cl)c1	none (no result: tim23-1 inh, tim10-1 inh, TIM10 inh)
COC(=O)C1=C(C)N(c2ccccc2)C(=S)NC1c1ccccc1C(F)(F)F (centres undefined)	TIM10 inh 49.9 | TIM10 conf inactive
COc1ccc(-c2n[nH]c(=S)n2C2CCCCC2)cc1	TIM10 inh 43.0 | TIM10 conf 32.2
O=C(c1ccc([N+](=O)[O-])o1)N1CCN(Cc2ccccc2)CC1	TIM10 inh 43.1 | TIM10 conf 37.6
COc1ccc(CN2CCN(c3ncnc4scc(-c5ccc(F)cc5)c34)CC2)cc1	TIM10 inh 42.0 | TIM10 conf 45.5
Clc1ccc(CN=C2Nc3ccccc3CS2)cc1	TIM10 inh 41 | TIM10 conf 32
COc1ccccc1-c1c(C)nn2c(N3CCC(C)CC3)cc(C)nc12	TIM10 inh 40 | TIM10 conf 47
CCOc1ccc(-c2nc3n(c(=O)c2C#N)CCCS3)cc1	TIM10 inh 97.3 | TIM10 conf inactive
Cc1nc2cc(-c3ccc(Cl)cc3)nn2c(C)c1CCC(=O)NC(C)c1ccc2c(c1)OCCO2 (centres undefined)	none
CC(=O)OC1CCC2(C)C(CCC3C2CC(=O)C2(C)C3CC(C3CCCC3=O)C2C(C)=O)C1 (centres undefined)	none (no result: tim23-1 inh, tim10-1 inh, TIM10 inh)
N#Cc1cc(C#N)c(N2CCN(c3cccc(Cl)n3)CC2)nc1N	TIM10 inh 41.0 | TIM10 conf inactive
O=C(Cc1ccc(F)cc1)N[C@@H]1c2ccccc2CC[C@H]1OCc1ccccc1	none
CCC(C)n1c(SCC(=O)Nc2cc(C(C)(C)C)nn2-c2ccccc2)nc2ccccc2c1=O (centres undefined)	TIM10 inh 40.7 | TIM10 conf inactive
CCOC(=O)C(C)Oc1cccc2c(=O)n(CC(=O)NCCc3ccccc3)ccc12 (centres undefined)	none
O=C1C2ON(c3ccccc3)C(c3ccccc3F)C2C(=O)N1c1ccccc1 (centres undefined)	none
COc1ccc2cc3cc(C(=O)N4CCN(C5CCCCC5)CC4)oc3nc2c1	TIM10 inh 63.8 | TIM10 conf 46.0
Cc1cn(CC(=O)NCCN2CCOCC2)c(=O)[nH]c1=O	none (no result: tim23-1 inh, tim10-1 inh, TIM10 inh)
O=C1C2C3C=CC(CC3)C2C(=O)N1c1ccc(F)cc1 (centres undefined)	none
